The values that follow come from PubChem BioAssay (NCATS).

Assay [1] concerns the target Lysosomal acid glucosylceramidase (Homo sapiens) (UniProt P04062). The assay is described as follows: Glucocerebrosidase-p2 (AID 348; in the data active = potency below about 10 µM; note: potency is the fitted concentration of half-maximal effect). The settings on record: purified GBA, blue fluorogenic substrate, 40 min. In a few lines: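 Compounds titrated from 0.6 nM upwards against 0.2 nM enzyme in pH 5.9 citric acid/KH2PO4, taurocholate, tween-20; blue fluorogenic substrate 80 uM, 40 min room temperature, stopped and read Ex 365/Em 440 for AC50.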

Assay [2] is described as follows: AP1 Signaling Pathway (AID 357). Note: % is set by controls: 0 for no effect and ±100 for the full control effect. The note with it: ME-180 AP-1-bla reporter, EGF-induced, beta-lactamase ratio, 5 h; at 7.69 µM (top of the series) unless noted. In a few lines: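 First, ME-180 AP-1-bla cells were cultured overnight at 37 °C in low-serum Opti-MEM. Next, titrated compounds with EC50 EGF were incubated 5 hours. Finally, CCF4 was added for 2.5 hours and the 460/530 nm ratio recorded.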

Assay [3] deals with Cytochrome P450 1A2 (Homo sapiens) (UniProt P05177). The assay can be described thus: p450-cyp1a2 (AID 410; calls by dose curve; note: potency is the fitted concentration of half-maximal effect;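 for activity change, negative = inhibition: -100% = full effect of reference inhibitor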). The settings on record: recombinant CYP1A2, luciferin-ME demethylation, luminescence; series mostly up to 11.4 µM. Summed up:
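Luminescent readout of luciferin formed from Luciferin-ME by human CYP1A2; data normalized against complete inhibition by 57 uM furafylline. Enzyme 20nM, substrate 100uM at Km, 100mM KPO4 buffer, 60 min reaction at room temperature.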

A short description of assay [4]: Stat Signaling Pathway (AID 446).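 Note: ME-180 cervical cancer cells given 40 pM IL-6 alongside compound; SIE-controlled beta-lactamase reporter measured as 460/530 nm FRET emission ratio; % is set by controls: 0 for no effect and ±100 for the full control effect.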 The note with it: ME-180 SIE beta-lactamase reporter, IL-6 stimulated, 5 h; at 7.69 µM (top of the series) unless noted. In a few lines:
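ME-180 cells carrying a SIE-driven beta-lactamase reporter are stimulated with 40 pM IL-6 for 5 h at 37C in the presence of compound. The 460/530 nm FRET substrate ratio is read after 2.5 h at RT. Data are normalised to 300 pM IL-6 and to 125 nM JAK inhibitor controls.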

For assay [5], the target named is Glucocorticoid receptor (Homo sapiens) (UniProt P04150). The assay is described as follows: GR-GFP Redistribution (AID 450;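 active = compounds whose dose series gives a full or clear partial fitted curve of increased nuclear translocation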; note: potency is the fitted concentration of half-maximal effect). The note with it: U2OS GR-GFP nuclear translocation, laser cytometry, 2 h.
Assay [6] shares this target. The assay is described as follows: GR-EFC Redistribution (AID 451; calls by dose curve; note: potency is the fitted concentration of half-maximal effect). The note with it: CHO-K1 GR-EFC translocation, beta-gal luminescence, 2 h. Summed up: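 Translocation of GR-ED fusion to nuclear EA restores b-gal, read by luminescence after 1 h room-temperature detection. Engineered CHO-K1 biosensor cells, 1,000/well, exposed 2 h at 37 C to titrations up to 46 uM final.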

Assay [7] addresses Mitogen-activated protein kinase 10 (Mus musculus) (UniProt Q61831). The assay is described as follows: JNK3 AlphaScreen Assay (AID 530).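 Note: kinase came from lysate of stimulated human HepG2 cells; signal reports phosphorylation of biotinylated GST-cJun 1-79 at Ser73 with 10 µM ATP; % is set by controls: 0 for no effect and ±100 for the full control effect.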 The settings on record: JNK3 lysate, c-Jun phosphorylation; series mostly up to 11.4 µM. Summed up:
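Compound titrations were preincubated 15 minutes at room temperature with substrate, antibody and pre-activated JNK3-containing HepG2 lysate. Reactions were started with 10 uM ATP and stopped with EDTA-containing bead buffer for AlphaScreen detection.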
Background: In Alpha technology, singlet oxygen from a donor bead excites a nearby acceptor bead.

The target in assay [8] is 3',5'-cyclic-AMP phosphodiesterase 4B (Homo sapiens) (UniProt Q07343). The assay can be described thus: qHTS Assay for Inhibitors of PDE-IV (AID 607; active = well fitted activation curve with a large enough effect in the main read-out, with a control signal flat, not every such curve was filed as active; note: % of control where 0% means no effect). The note with it: HEK293 ACTOne CNG channel cells, membrane potential fluorescence; series mostly up to 22.9 µM. Summed up:
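HEK293 ACTOne cells with CNG channel (1000/well), endogenous PDE4; membrane potential dye, compounds up to 22.9 uM final. Fluorescence Ex 535/Em 590; RO 20-1724 (100 uM final) as reference.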
(qHTS replaces the single test concentration by a dilution series.)

The target of assay [9] is Cytochrome P450 2C9 (Homo sapiens) (UniProt P11712). The assay is described as follows: qHTS Assay for Inhibitors and Substrates of Cytochrome P450 2C9 (AID 883; active = well fitted curve in the direction sought with a large enough effect; an effect the other way counts as inactive or inconclusive; note: potency is the fitted concentration of half-maximal effect; nearly all actives have a fitted effect of over 60% in size). The note with it: recombinant CYP2C9, luciferin-H luminescence, 60 min; series mostly up to 11.4 µM. In a few lines: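 Luminescent read-out of deoxyluciferin hydroxylation, normalized to 57uM sulphaphenazole (AC100). Reaction: 10nM enzyme, 100uM Luciferin-H (equal to KM), 25mM KPO4, 10 min compound preincubation, then 60 min with NADPH regeneration, both at 37C.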

Assay [10] has as its target Cytochrome P450 3A4 (Homo sapiens) (UniProt P08684). The assay is described as follows: qHTS Assay for Activators of Cytochrome P450 3A4 (AID 885; active = well fitted curve in the direction sought with a large enough effect; an effect the other way counts as inactive or inconclusive; note: nearly all actives have a fitted effect of over 65% in size). The note with it: recombinant CYP3A4, Luciferin-PPXE luminescence, 60 min; series mostly up to 11.4 µM. In a few lines:
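Human CYP3A4 (20 nM) with Luciferin-PPXE at 25 uM (its KM) in 200 mM KPO4; 10 min compound preincubation, then NADPH regeneration and 60 min reaction at RT. Luciferin read by luminescence; normalized to 57 uM ketoconazole full inhibition.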

Assay [11] addresses Cytochrome P450 2C19 (Homo sapiens) (UniProt P33261). The assay is described as follows: qHTS Assay for Inhibitors and Substrates of Cytochrome P450 2C19 (AID 899; active = well fitted curve in the direction sought with a large enough effect; an effect the other way counts as inactive or inconclusive; note: potency is the fitted concentration of half-maximal effect; nearly all actives have a fitted effect of over 60% in size). The settings on record: recombinant CYP2C19, luciferin-H EGE luminescence; series mostly up to 11.4 µM. In a few lines:
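Luminescence readout of luciferin formed from 10uM Luciferin-H EGE (KM level) by 5 nM CYP2C19 in 50mM KPO4. 60 min NADPH-driven reaction at 37C after 10 min compound preincubation; data scaled to 57uM ketoconazole inhibition.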

Assay [12] is described as follows: qHTS Assay for Identification of Small Molecule Agonists for Hypoxia Response Element Signaling Pathway (AID 914; active = well fitted activation curve with a large enough effect in the signal ratio, with a control signal flat, not every such curve was filed as active; the % refers to the signal ratio; note: % of control where 0% means no effect). The settings on record: ME-180 (cervical carcinoma) HRE-bla reporter, beta-lactamase ratio, CoCl2, 17 h; activation: stronger effect = higher value. In a few lines: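 qHTS titration; ME-180 HRE-bla cells; EC50 CoCl2 co-treatment, 17 h at 37 degrees Celsius; CCF4 dye, ex 405nm, em 460nm and 530nm; %Activity from ratio; AC50.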

Assay [13] has as its target Cytochrome P450 3A4 (Homo sapiens) (UniProt P08684). The assay can be described thus: qHTS Assay for Inhibitors and Substrates of Cytochrome P450 3A4 (AID 884; active = well fitted curve in the direction sought with a large enough effect; an effect the other way counts as inactive or inconclusive; note: potency is the fitted concentration of half-maximal effect; nearly all actives have a fitted effect of over 50% in size). The note with it: recombinant CYP3A4, Luciferin-PPXE luminescence; series mostly up to 57.1 µM. In a few lines: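 20 nM human CYP3A4 with 25 uM Luciferin-PPXE (at KM) in 200 mM KPO4, preincubated 10 min with compound; NADPH regeneration started a 60 min RT reaction. Luciferin detected by luminescence, normalized to 57 uM ketoconazole as full inhibition.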

Molecules are shown by their SMILES. Unmarked numbers belong to inactive results. Results filed as inconclusive are left out. Active and inactive are the calls of the source. Unless noted, calls come from the whole dose curve; as a rule, active = well fitted curve in either direction with a large enough effect (not every such curve was filed as active); inconclusive = small, poorly fitted or top-dose-only effect, or another doubt; inactive = flat fitted curve, though single readings scatter.

Lysosomal acid glucosylceramidase (Homo sapiens), sequence (P04062 whole entry, looked up): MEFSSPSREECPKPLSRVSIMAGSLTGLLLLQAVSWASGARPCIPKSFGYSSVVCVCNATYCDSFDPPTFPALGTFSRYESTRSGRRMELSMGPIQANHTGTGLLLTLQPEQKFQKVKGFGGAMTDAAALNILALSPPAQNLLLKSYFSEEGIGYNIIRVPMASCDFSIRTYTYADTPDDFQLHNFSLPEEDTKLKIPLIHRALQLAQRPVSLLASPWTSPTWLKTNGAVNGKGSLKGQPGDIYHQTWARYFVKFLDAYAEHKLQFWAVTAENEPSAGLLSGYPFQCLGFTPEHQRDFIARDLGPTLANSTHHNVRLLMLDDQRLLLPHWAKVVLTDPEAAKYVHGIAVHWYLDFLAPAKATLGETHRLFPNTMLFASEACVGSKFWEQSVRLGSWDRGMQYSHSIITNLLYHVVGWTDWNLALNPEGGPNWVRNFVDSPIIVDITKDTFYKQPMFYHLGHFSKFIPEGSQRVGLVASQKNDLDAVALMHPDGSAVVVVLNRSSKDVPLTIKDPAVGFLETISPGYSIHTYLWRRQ
Cytochrome P450 2C9 (Homo sapiens), sequence (P11712 whole entry, looked up): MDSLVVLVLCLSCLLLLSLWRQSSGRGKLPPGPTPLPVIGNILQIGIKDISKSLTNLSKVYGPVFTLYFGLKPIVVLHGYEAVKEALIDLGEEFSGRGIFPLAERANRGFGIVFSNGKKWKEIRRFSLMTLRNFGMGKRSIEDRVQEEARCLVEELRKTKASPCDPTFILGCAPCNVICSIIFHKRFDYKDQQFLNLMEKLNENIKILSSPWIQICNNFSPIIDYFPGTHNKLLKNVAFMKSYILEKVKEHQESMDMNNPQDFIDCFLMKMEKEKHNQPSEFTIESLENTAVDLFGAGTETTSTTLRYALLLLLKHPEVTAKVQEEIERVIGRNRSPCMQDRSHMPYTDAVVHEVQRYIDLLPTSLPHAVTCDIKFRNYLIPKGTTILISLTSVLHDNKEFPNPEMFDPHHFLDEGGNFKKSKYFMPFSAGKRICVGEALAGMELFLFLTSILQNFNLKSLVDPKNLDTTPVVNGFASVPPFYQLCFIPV
Cytochrome P450 3A4 (Homo sapiens), sequence (P08684 whole entry, looked up): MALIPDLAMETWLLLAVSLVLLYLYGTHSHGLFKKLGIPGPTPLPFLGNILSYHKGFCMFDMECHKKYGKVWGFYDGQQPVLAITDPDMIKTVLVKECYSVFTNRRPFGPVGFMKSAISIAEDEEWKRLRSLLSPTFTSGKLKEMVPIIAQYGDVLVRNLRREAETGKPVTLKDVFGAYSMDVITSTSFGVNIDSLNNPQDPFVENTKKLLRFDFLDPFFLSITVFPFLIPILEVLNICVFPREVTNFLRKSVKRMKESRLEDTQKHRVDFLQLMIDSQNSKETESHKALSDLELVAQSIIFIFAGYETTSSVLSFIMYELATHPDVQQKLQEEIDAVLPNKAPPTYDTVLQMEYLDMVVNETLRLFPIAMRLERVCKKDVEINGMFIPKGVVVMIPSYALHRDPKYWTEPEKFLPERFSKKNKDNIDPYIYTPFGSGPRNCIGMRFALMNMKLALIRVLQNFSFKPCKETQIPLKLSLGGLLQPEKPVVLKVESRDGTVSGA
3',5'-cyclic-AMP phosphodiesterase 4B (Homo sapiens), sequence (Q07343 whole entry, looked up): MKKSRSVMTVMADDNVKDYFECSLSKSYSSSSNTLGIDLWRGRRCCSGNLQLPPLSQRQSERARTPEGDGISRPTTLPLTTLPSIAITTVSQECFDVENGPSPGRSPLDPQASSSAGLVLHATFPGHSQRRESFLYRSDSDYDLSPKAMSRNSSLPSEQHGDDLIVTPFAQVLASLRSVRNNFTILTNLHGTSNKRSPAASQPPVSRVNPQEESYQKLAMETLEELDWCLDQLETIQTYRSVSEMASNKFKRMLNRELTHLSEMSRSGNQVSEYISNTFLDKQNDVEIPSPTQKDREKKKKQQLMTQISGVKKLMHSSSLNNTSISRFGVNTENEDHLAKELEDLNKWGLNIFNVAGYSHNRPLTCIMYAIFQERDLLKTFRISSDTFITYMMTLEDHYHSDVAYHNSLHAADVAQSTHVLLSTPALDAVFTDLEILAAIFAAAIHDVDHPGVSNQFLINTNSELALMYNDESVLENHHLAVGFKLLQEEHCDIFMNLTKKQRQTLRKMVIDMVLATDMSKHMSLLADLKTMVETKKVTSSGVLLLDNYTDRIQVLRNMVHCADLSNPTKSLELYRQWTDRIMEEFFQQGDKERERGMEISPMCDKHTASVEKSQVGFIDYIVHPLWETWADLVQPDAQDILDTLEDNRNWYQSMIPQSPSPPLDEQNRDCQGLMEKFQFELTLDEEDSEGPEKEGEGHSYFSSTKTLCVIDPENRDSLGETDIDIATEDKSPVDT
Cytochrome P450 2C19 (Homo sapiens), sequence (P33261 whole entry, looked up): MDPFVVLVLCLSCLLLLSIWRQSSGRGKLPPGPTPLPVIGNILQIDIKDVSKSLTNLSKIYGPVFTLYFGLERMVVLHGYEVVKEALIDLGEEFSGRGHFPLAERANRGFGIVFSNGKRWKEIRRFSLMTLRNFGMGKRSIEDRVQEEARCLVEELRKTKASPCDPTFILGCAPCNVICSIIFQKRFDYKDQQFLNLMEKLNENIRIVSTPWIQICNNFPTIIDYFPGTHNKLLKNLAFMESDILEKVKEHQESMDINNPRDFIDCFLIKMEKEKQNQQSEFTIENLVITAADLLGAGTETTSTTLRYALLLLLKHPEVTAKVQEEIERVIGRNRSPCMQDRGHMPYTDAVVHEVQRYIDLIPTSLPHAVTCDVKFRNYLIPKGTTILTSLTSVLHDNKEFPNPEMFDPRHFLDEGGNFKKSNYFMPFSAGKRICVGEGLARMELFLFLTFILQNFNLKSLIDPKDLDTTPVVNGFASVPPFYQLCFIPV
Cytochrome P450 1A2 (Homo sapiens), sequence (P05177 whole entry, looked up): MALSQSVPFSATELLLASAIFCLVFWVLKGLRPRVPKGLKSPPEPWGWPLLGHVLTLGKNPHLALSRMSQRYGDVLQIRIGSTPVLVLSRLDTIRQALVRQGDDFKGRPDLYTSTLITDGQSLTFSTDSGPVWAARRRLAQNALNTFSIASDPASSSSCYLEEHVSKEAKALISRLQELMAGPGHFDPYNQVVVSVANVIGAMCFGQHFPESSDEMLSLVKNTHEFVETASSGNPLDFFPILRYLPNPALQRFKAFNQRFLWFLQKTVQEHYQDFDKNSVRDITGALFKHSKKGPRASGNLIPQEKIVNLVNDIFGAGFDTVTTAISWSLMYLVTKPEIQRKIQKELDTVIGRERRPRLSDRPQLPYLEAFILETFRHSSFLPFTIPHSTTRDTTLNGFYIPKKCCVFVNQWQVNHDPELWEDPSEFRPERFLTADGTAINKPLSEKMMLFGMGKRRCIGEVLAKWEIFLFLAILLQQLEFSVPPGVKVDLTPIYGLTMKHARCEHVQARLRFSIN
Glucocorticoid receptor (Homo sapiens), sequence (P04150 whole entry, looked up, the tested form may be a part): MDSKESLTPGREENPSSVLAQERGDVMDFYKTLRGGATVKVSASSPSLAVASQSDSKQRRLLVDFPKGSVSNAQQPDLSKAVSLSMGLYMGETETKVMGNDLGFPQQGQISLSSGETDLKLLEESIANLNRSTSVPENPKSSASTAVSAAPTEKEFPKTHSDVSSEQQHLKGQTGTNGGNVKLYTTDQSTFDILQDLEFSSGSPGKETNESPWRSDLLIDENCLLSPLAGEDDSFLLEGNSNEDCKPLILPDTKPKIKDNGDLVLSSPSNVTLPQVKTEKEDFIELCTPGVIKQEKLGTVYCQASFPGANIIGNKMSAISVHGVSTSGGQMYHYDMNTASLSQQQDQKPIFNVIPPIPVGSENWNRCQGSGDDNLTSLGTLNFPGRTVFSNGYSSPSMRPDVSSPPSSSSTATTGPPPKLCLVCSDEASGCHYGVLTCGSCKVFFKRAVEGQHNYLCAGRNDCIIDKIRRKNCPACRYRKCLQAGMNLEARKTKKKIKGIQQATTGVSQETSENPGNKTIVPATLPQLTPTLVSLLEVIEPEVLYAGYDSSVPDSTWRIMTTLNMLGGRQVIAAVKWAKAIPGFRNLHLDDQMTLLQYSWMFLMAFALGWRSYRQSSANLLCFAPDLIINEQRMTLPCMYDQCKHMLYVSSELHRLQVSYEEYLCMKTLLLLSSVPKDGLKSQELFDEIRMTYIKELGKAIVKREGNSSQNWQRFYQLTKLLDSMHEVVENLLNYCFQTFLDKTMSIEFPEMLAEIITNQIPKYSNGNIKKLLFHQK

Turning to `COc1ccc2cc1Oc1ccc(cc1)C[C@@H]1c3c(cc(OC)c4c3Oc3cc5c(cc3O4)CCN[C@H]5C2)CCN1C`, the Potency was more than 11.4 µM in [1], more than 46 µM in [5] and more than 9.22 µM in [6]. In assay [2], the activity change, negative = inhibition was -4.55%. The Potency entry in assay [3], in [7] and in [8] was “inactive” each time. In [4], the activity, negative = inhibition is 14.2%.

For the molecule `Cc1cc(OCc2nc(N)nc(N)c2-c2ccc(Cl)c(Cl)c2)ccc1[N+](=O)[O-]`, the Potency in assay [1] was more than 11.4 µM; in assay [3], 5.01 µM (active); in assay [5], more than 46 µM; in assay [6], more than 9.22 µM; in assay [9] it was 1.58 µM (active); in assay [11], 3.16 µM (active). In assay [2], the activity change, negative = inhibition is -18.3%. Also, the activity, negative = inhibition in assay [4] is -17.5%. Besides, the Potency entry in [7], in assay [8] and in [10] was “inactive” in each case.

As for `Cc1c2cccc(Sc3ccccc3)c2c2c3c(cccc13)[S+](c1ccccc1)C2` (stereo not drawn), the Potency in [1] was more than 11.4 µM; in assay [5], more than 46 µM; in assay [6], more than 9.22 µM; in [9], 2.51 µM (active); in assay [11], 0.0631 µM (active). The activity change, negative = inhibition is -7.04% in [2] and -17.3% [at 2.29 µM] in assay [3]. In addition, the activity, negative = inhibition in assay [4] is 2.31%. Moreover, the Potency result in [7], in [8] and in assay [10] was “inactive” each time. Moreover, the activation in assay [12] is -19.6%.

Take `Oc1ccc2ccccc2c1Cc1c(O)ccc2ccccc12`: the Potency in assay [1] is more than 11.4 µM; in assay [3], 3.98 µM (active); in assay [5], more than 46 µM; in assay [6], more than 9.22 µM; in assay [9], 2 µM (active); in assay [11] it was 0.316 µM (active). Further, in assay [2], the activity change, negative = inhibition was 0.512%. Besides, in assay [4], the activity, negative = inhibition is -5.79%. The Potency entry in assay [7] and in assay [8] was “inactive” each time.

With `N=C(N)SCc1nc(-c2ccc(Cl)cc2)no1`, the Potency is more than 11.4 µM in [1]; 1.26 µM (active) in [3]; more than 46 µM in assay [5]; more than 9.22 µM in assay [6]; 3.98 µM (active) in [9]. In addition, the activity change, negative = inhibition in assay [2] was 26%. Further, in assay [4], the activity, negative = inhibition was 17.8%. Further, the Potency entry in [7], in assay [8] and in [10] was “inactive” throughout.

For the molecule `Oc1ccc(Cc2cc(Cl)cc(Cl)c2O)cc1Cl`, the Potency in assay [1] is more than 11.4 µM; in assay [3], 1.58 µM (active); in assay [5] it was more than 46 µM; in assay [6] it was more than 9.22 µM; in [9], 0.199 µM (active); in assay [11], 1.26 µM (active). Moreover, the activity change, negative = inhibition in [2] was -21.8%. In assay [4], the activity, negative = inhibition is -9.97%. Further, the Potency result in assay [7], in assay [8] and in assay [10] was “inactive” each time.

Regarding `Cc1cc(O)c(C(C)C)cc1N=Cc1ccccc1O`, the Potency in [1] is more than 11.4 µM; in assay [3], 1.58 µM (active); in assay [5], more than 46 µM; in assay [6], more than 9.22 µM; in assay [9] it was 0.631 µM (active); in assay [13] it was 3.16 µM (active). Moreover, the Potency in [11] was 0.398 µM (active). In addition, the activity change, negative = inhibition in assay [2] was 7.1%. The activity, negative = inhibition in assay [4] is -2.05%. The Potency entry in [7], in [8] and in [10] was “inactive” each time.

For the molecule `O=C(O)/C=C\C(=O)N1Cc2cc3ccccc3nc2C1`, the Potency in assay [1] is more than 11.4 µM; in assay [5], more than 46 µM; in assay [6], more than 9.22 µM. Further, the activity change, negative = inhibition in [2] was 6.48%. Besides, the Potency entry in [3], in [7] and in [8] was “inactive” each time. Further, the activity, negative = inhibition in assay [4] is 12.1%.

In the case of `N=C1CCC[C@@H]1C(=S)SCCC(N)=O`, the Potency in [1] was more than 11.4 µM; in assay [3] it was 3.16 µM (active); in assay [5], more than 46 µM; in assay [6], more than 9.22 µM. The activity change, negative = inhibition in assay [2] is -7.71%. In addition, the activity, negative = inhibition in assay [4] is -12.4%. The Potency entry in assay [7] and in assay [8] was “inactive” throughout.

Turning to `O[C@@H](c1cc([C@@]23C[C@H]4CC[C@@H]2C[C@H](C4)C3)nc2c(Cl)cc(Cl)cc12)[C@@H]1CCCCN1`, the Potency in assay [1] was more than 11.4 µM; in [5] it was more than 46 µM; in assay [6], more than 9.22 µM. For the same molecule, the activity change, negative = inhibition in assay [2] was 1.64%; in [3] it was -10.5% [at 2.29 µM]. In addition, the activity, negative = inhibition in [4] was 0.88%. Also, the Potency result in [7] and in assay [8] was “inactive” throughout.

With `C[C@]1(O)CC[C@H]2[C@H]3CC=C4N5CCN=C5CC[C@@]4(C)[C@H]3CC[C@@]21C`, the Potency in assay [1] is more than 11.4 µM; in assay [5], more than 46 µM; in assay [6], more than 9.22 µM. The activity change, negative = inhibition in assay [2] was -0.00324%; in assay [3], -12.8% [at 2.29 µM]. The activity, negative = inhibition in [4] is -6.8%. For the same molecule, the Potency result in assay [7] and in assay [8] was “inactive” each time.

As to `Cc1ccc(C2=C(Cl)C(=O)C(c3ccc(C)cc3)=C(Cl)C2=O)cc1`, the Potency is more than 11.4 µM in [1], more than 46 µM in assay [5], more than 9.22 µM in assay [6] and 1.58 µM (active) in assay [9]. The activity change, negative = inhibition is 4.65% in [2] and -16.9% [at 2.29 µM] in [3]. Moreover, in assay [4], the activity, negative = inhibition was -13.6%. The Potency result in assay [7] and in assay [8] was “inactive” throughout.

Regarding `O=C(O)/C=C\C(=O)Nc1cccc2c1-c1ccccc1C2=O`, the Potency in assay [1] is more than 11.4 µM; in assay [3], 2.51 µM (active); in [5], more than 46 µM; in [6] it was more than 9.22 µM. Also, in [2], the activity change, negative = inhibition is -2.3%. In addition, the activity, negative = inhibition in assay [4] is -4.51%. Further, the Potency entry in assay [7] and in [8] was “inactive” throughout.

As for `CN(C)C[C@H]1CCC2=C(C1=O)C(c1ccc(Cl)c(Cl)c1)C1=C(CC[C@H](CN(C)C)C1=O)O2`, the Potency in [1] is more than 11.4 µM; in [5], more than 46 µM; in assay [6], more than 9.22 µM; in [13], 0.398 µM (active). The figures for the activity change, negative = inhibition in [2] and in assay [3] were 0.767% and -2% [at 2.29 µM], respectively. Also, the activity, negative = inhibition in assay [4] is 13.6%. Also, the Potency entry in assay [7], in assay [8] and in [10] was “inactive” throughout.
